Test results reported in ChEMBL document CHEMBL1157539, “Thousands of chemical starting points for antimalarial lead identification” (Nature, 2010).

How the values were obtained:
Format in all cases: functional
Plasmodium falciparum [1] = experiment: GSK_TCMDC: Inhibition of Plasmodium falciparum 3D7 in whole red blood cells, using parasite LDH activity as an index of growth. Test compounds present at 2uM
Plasmodium falciparum [2] = experiment: GSK_TCMDC: Inhibition of Plasmodium falciparum Dd2 in whole red blood cells, using parasite LDH activity as an index of growth. Test compounds present at 2uM
HepG2 = experiment: GSK_TCMDC: Percent inhibition of human HepG2 cell line. Test compounds present at 10uM.

| SMILES | Inhibition (Plasmodium falciparum [1]) [%] | Inhibition (Plasmodium falciparum [2]) [%] | Inhibition (HepG2) [%] |
| --- | --- | --- | --- |
| Cc1ccc2nc(C)n(C3CCN(C(=O)Cc4ccccc4C)CC3)c2c1 | 100 | 100 | 2 |
| CC(C)N1CCC(N(Cc2ccc(-c3ccc(Cl)cc3)cc2)C(=O)Cn2c(CCc3cccc(F)c3F)cc(=O)c3ccccc32)CC1.O=C(O)C(O)C(O)C(=O)O | 96 | 73 | 62 |
| Cc1cc(N[C@@H](Cc2ccccc2)C(=O)NCCOc2ccccc2)nc(NCCc2ccccn2)n1.O=C(O)C(F)(F)F | 92 | 42 | 12 |
| O=C(/C=C/C=C/c1ccccc1)NCCCCCN1CCC(c2c[nH]c3ccccc23)CC1 | 85 | 7 | 28 |
| Cc1c(N=O)cc(C(C)(C)C)c(O)c1C(=O)Nc1ccc([N+](=O)[O-])cc1Cl | 100 | 98 | 72 |
| CC(C)(CNC(=O)C1CCN(CCOc2ccc(Cl)cc2)CC1)c1nc(-c2ccc(Cl)c(O)c2)c(-c2ccncc2)[nH]1.Cl | 100 | 5 | 40 |
| O=CO.O=S1(=O)NCc2ccc(Nc3nccc(Nc4ccc5c(cnn5Cc5ccccc5)c4)n3)cc21 | 94 | 33 | 0 |
| O=C(O)C(F)(F)F.O=[N+]([O-])c1cnc(Nc2ccccc2O)nc1Nc1ccccc1O | 98 | 80 | 24 |
| O=C(Nc1ccc(OC2CCN(Cc3ccccc3)CC2)c(Cl)c1)c1ccsc1.O=C(O)C(F)(F)F | 87 | 92 | 3 |
| OC(CNc1ccnc(Nc2ccc(Cl)cc2)n1)c1cccc(C(F)(F)F)c1 (centres undefined) | 100 | 84 | 9 |
| Br.CC1(C)NC(N)=NC(=N)N1OCCCCOc1ccc(Cl)cc1C1CCCCC1 | 93 | 97 | 56 |
| Cc1cc(NC(=O)Nc2ccc(C(C)C)cc2)c2ccccc2n1.Cl | 99 | 16 | 7 |
| O=C(Nc1cccc(-c2nn3ncccc3c2-c2ccnc(Nc3ccccc3)n2)c1)c1c(F)cccc1F | 98 | 96 | 51 |
| O=C(Nc1ccc(Cl)cc1)Nc1ccc2c(c1)N1CCN=C1S2 | 99 | 100 | 15 |
| CC1(CCc2ccccc2)N=C(N)N(Cc2ccccc2)C(=O)C1c1ccc(Cl)c(Cl)c1.O=C(O)C(F)(F)F (centres undefined) | 97 | 96 | 100 |
| CCc1cc(Cc2cnc(N)nc2N)cc(CC)c1OC | 90 | 12 | 3 |
| O=C(CC1CCCC1)N(Cc1ccc(-c2ccc(CNC3Cc4ccccc4C3)cc2)cc1)CC1CCCCN1.O=C(O)C(F)(F)F (centres undefined) | 88 | 86 | 41 |

| SMILES | Inhibition (Plasmodium falciparum [1]) [%] | Inhibition (Plasmodium falciparum [2]) [%] | Inhibition (HepG2) [%] |
| --- | --- | --- | --- |
| COc1cc(NCCCCCNc2cc(Cl)nc3ccccc23)nc2ccccc12 | 100 | 54 | 17 |
| O=C(Nc1cccc(-c2csc(NC(=O)c3ccc4ccccc4c3)n2)c1)c1ccc2ccccc2c1 | 89 | 35 | 3 |
| CCN(CCO)Cc1ccc(-c2ccc(NS(=O)(=O)c3cccc4cccnc34)cc2)cc1.O=C(O)C(F)(F)F | 92 | 16 | 25 |
| CCCC(=O)NC(NC(=S)Nc1ccc([N+](=O)[O-])cc1)C(Cl)(Cl)Cl (centres undefined) | 93 | 14 | 10 |
| CC(C)(CNC(=O)[C@H]1CCCN1)c1nc(-c2ccc(Cl)c(O)c2)c(-c2ccncc2)[nH]1.Cl | 86 | 95 | 0 |
| Cn1c(N=C2NC3(c4ccccn4)NC(=Nc4nc5ccccc5n4C)NC3(c3ccccn3)N2)nc2ccccc21.O=C(O)C(F)(F)F (centres undefined) | 99 | 44 | 12 |
| COc1ccc(C(=O)NCc2ccccc2-c2ccc(C(C)(C)C)cc2)cc1O | 99 | 97 | 10 |
| COc1ccc(-c2cccc(NC(=O)c3cccc(Cl)c3)c2)cc1CN1CCN(C)CC1.O=C(O)C(F)(F)F | 100 | 48 | 27 |
| O=C(Nc1ccccc1)OCCOc1ccc(CC2SC(=O)NC2=O)cc1 (centres undefined) | 100 | 0 | 1 |
| O=C(NC12CC3CC(CC(C3)C1)C2)C(=O)c1c[nH]c2ccccc12 | 97 | 2 | 16 |
| CNC(=O)COc1cc(C)c(C2CCN(CCCCNC(=O)c3ccc(-c4ccc(C(F)(F)F)cc4)cc3)CC2)cc1C | 100 | 72 | 38 |
| N#Cc1nc2ccc(OCCN(Cc3ccccc3C(F)(F)F)c3ccc(C#N)c(C(F)(F)F)c3)cc2s1 | 93 | 47 | 23 |
| COc1ccccc1-n1c(-c2ccc3ccccc3c2)csc1=NC(=O)c1ccccc1 | 93 | 79 | 0 |
| Br.CCCCc1ccc(CCNCCCCCCNCCc2ccc(O)c(O)c2)cc1 | 100 | 0 | 45 |
| COc1cc(F)c2ncc(Cl)c([C@@H](O)CN3CCC(NCc4cc5c(cn4)OCCO5)CC3)c2c1.Cl | 100 | 100 | 11 |
| NCC1CCCN1Cc1cccc(-c2ccc(-c3nc4ccccc4[nH]3)s2)c1.O=C(O)C(F)(F)F (centres undefined) | 99 | 66 | 16 |
